Measurements published in PubChem BioAssay AID1159580 (chemical genetic matrix, 2015).
Out of some 5,500 compounds screened, about 2,000 (36%) were called active. Another 18% or so got no clear call; they are omitted. Cut-off read from the data, not from the text of the source: active = normalized growth mostly below about 0.91 (no sharp cut-off); inconclusive = no clear call, values can overlap the other calls; inactive = mostly above about 0.92. The list shows a part of the results.

Test: chemical genetic growth profiling, strain panel (AID 1159580);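 note: tested at 20 µM; growth read once vehicle control cultures reached saturation at 30 °C; 1 = growth at the plate median or of vehicle wells; lower values mean less growth of the strain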
Conditions: S. cerevisiae deletion strains, growth OD
[1] = locus YAL013W, strain DEP1, hits give low values
[2] = locus YBR229C, strain ROT2, hits give low values
[3] = locus YDL101C, strain DUN1, hits give low values
[4] = locus YDL134C, strain PPH21, hits give low values
[5] = locus YDR150W, strain NUM1, hits give low values
[6] = locus YEL061C, strain CIN8, hits give low values
[7] = locus YGR078C, strain PAC10, hits give low values
[8] = locus YGR229C, strain SMI1, hits give low values
[9] = locus YHR030C, strain SLT2, hits give low values
[10] = locus YHR087W, strain rtc3, hits give low values
[11] = locus YJR043C, strain POL32, hits give low values
[12] = locus YJR075W, strain HOC1, hits give low values
[13] = locus YKL190W, strain CNB1, hits give low values
[14] = locus YLR039C, strain RIC1, hits give low values
[15] = locus YLR058C, strain SHM2 (second series), hits give low values
[16] = locus YLR085C, strain ARP6, hits give low values
[17] = locus YLR262C, strain YPT6, hits give low values
[18] = locus YML094W, strain GIM5, hits give low values
[19] = locus YMR219W, strain ESC1, hits give low values
[20] = locus YMR263W, strain SAP30, hits give low values
[21] = locus YMR307W, strain GAS1, hits give low values
[22] = locus YNL128W, strain TEP1, hits give low values
[23] = locus YNL153C, strain GIM3, hits give low values
[24] = locus YNL298W, strain CLA4 (second series), hits give low values
[25] = locus YNL322C, strain KRE1, hits give low values
[26] = locus YNR030W, strain Alg12, hits give low values
[27] = locus YOL006C, strain TOP1, hits give low values
[28] = locus YPL055C, strain LGE1, hits give low values
[29] = locus YPL241C, strain CIN2, hits give low values
[30] = locus YPR135W, strain CTF4, hits give low values
[31] = locus YAR019C, strain CDC15, hits give low values
[32] = locus YBL105C, strain PKC1, hits give low values
[33] = locus YBR135W, strain CKS1, hits give low values
[34] = locus YBR136W, strain MEC1, hits give low values
[35] = locus YBR160W, strain CDC28, hits give low values
[36] = locus YDL017W, strain CDC7, hits give low values
[37] = locus YDL028C, strain MPS1, hits give low values
[38] = locus YDL108W, strain KIN28, hits give low values
[39] = locus YDL132W, strain cdc53, hits give low values
[40] = locus YDL214C, strain PRR2, hits give low values
[41] = locus YDR052C, strain DBF4, hits give low values
[42] = locus YDR054C, strain cdc34, hits give low values
[43] = locus YDR226W, strain ADK1, hits give low values
[44] = locus YDR477W, strain SNF1, hits give low values
[45] = locus YER123W, strain YCK3, hits give low values
[46] = locus YER133W, strain GLC7, hits give low values
[47] = locus YFL009W, strain cdc4, hits give low values
[48] = locus YFL029C, strain CAK1, hits give low values
[49] = locus YFR003C, strain YPI1, hits give low values
[50] = locus YFR019W, strain FAB1, hits give low values
[51] = locus YFR028C, strain CDC14, hits give low values
[52] = locus YGR040W, strain KSS1, hits give low values
[53] = locus YGR052W, strain FMP48, hits give low values
[54] = locus YGR092W, strain DBF2, hits give low values
[55] = locus YHR079C, strain IRE1, hits give low values
[56] = locus YHR082C, strain KSP1, hits give low values
[57] = locus YHR205W, strain SCH9, hits give low values
[58] = locus YIL147C, strain SLN1, hits give low values
[59] = locus YJL095W, strain BCK1, hits give low values
[60] = locus YJL128C, strain PBS2, hits give low values
[61] = locus YJL157C, strain FAR1, hits give low values
[62] = locus YJR016C, strain ILV3, hits give low values
[63] = locus YJR066W, strain TOR1 (second series), hits give low values
[64] = locus YJR066W, strain TOR1, hits give low values
[65] = locus YKL048C, strain ELM1, hits give low values
[66] = locus YKL067W, strain YNK1, hits give low values
[67] = locus YKL101W, strain HSL1, hits give low values
[68] = locus YKL193C, strain SDS22, hits give low values
[69] = locus YKL203C, strain TOR2, hits give low values
[70] = locus YLR113W, strain HOG1, hits give low values
[71] = locus YLR133W, strain CKI1, hits give low values
[72] = locus YLR403W, strain SFP1, hits give low values
[73] = locus YML070W, strain DAK1, hits give low values
[74] = locus YMR001C, strain CDC5, hits give low values
[75] = locus YMR205C, strain PFK2 (second series), hits give low values
[76] = locus YMR277W, strain FCP1, hits give low values
[77] = locus YNL006W, strain LST8, hits give low values
[78] = locus YNL020C, strain ARK1, hits give low values
[79] = locus YNL161W, strain CBK1, hits give low values
[80] = locus YNL183C, strain NPR1, hits give low values
[81] = locus YNL207W, strain RIO2, hits give low values
[82] = locus YNL222W, strain SSU72, hits give low values
[83] = locus YNL307C, strain MCK1 (second series), hits give low values
[84] = locus YOL078W, strain AVO1, hits give low values
[85] = locus YOL136C, strain PFK27, hits give low values
[86] = locus YOR061W, strain CKA2, hits give low values
[87] = locus YOR119C, strain RIO1, hits give low values
[88] = locus YOR231W, strain MKK1, hits give low values
[89] = locus YOR329C, strain SCD5, hits give low values
[90] = locus YPL031C, strain PHO85, hits give low values
[91] = locus YPL153C, strain RAD53, hits give low values
[92] = locus YPL204W, strain HRR25, hits give low values
[93] = locus YPL209C, strain IPL1, hits give low values
[94] = locus YPL256C, strain CLN2, hits give low values
[95] = locus YPR025C, strain CCL1, hits give low values
[96] = locus YPR106W, strain ISR1, hits give low values
[97] = locus YPR111W, strain DBF20, hits give low values
[98] = strain NNK1, hits give low values
[99] = strain TSCII, hits give low values

Measured: normalized growth

S=c1nc(-c2ccccc2)[nH][nH]1
inactive: [1] 0.997 | [2] 1.01 | [3] 1.02 | [4] 0.979 | [5] 1.01 | [6] 0.992 | [7] 0.988 | [8] 0.994 | [9] 1.06 | [10] 1.01 | [11] 0.99 | [12] 0.982 | [13] 0.982 | [14] 1.02 | [15] 0.999 | [16] 1.03 | [17] 0.991 | [18] 1.11 | [19] 0.999 | [20] 0.998 | [21] 1.08 | [22] 0.985 | [23] 0.998 | [24] 0.992 | [25] 1 | [26] 1.01 | [27] 1.06 | [28] 1.03 | [29] 1.01 | [30] 1.02

O=c1nc(-c2ccccc2)nc(-c2ccccc2)[nH]1
inactive: [1] 0.985 | [2] 1 | locus YCL061C, strain MRC1, hits give low values 0.999 | [3] 1.03 | [4] 0.955 | [5] 0.993 | [6] 0.97 | [7] 1 | [9] 0.972 | [10] 0.987 | [11] 0.986 | [12] 1 | [13] 0.96 | [14] 0.922 | [15] 0.993 | [16] 0.951 | [17] 0.902 | [18] 1.08 | [19] 1 | [20] 1.01 | [22] 0.968 | [23] 1.01 | [24] 0.944 | [25] 0.984 | [26] 0.989 | [27] 0.932 | [28] 1.01 | [29] 1.03 | [30] 0.991

CCOC(=O)C(NC(C)=O)(Nc1ccc(F)c(Cl)c1)C(F)(F)F (centres undefined)
active: [9] 1.19 [resistant]
inactive: [31] 0.992 | [32] 0.995 | [33] 0.983 | [34] 0.997 | [35] 0.991 | [36] 0.992 | [37] 0.995 | [3] 0.982 | [38] 0.997 | [39] 0.991 | [40] 1.01 | [41] 0.99 | [42] 0.997 | [43] 0.985 | [44] 1 | [45] 0.933 | [46] 0.994 | [47] 0.991 | [48] 0.994 | [49] 0.992 | [50] 0.973 | [51] 0.979 | [52] 0.988 | [53] 1.14 | [54] 0.97 | [55] 1.15 | [56] 1.14 | [57] 1.01 | [58] 0.99 | [59] 1.14 | [60] 0.963 | [61] 1.01 | [62] 0.998 | [63] 0.997 | [64] 1.18 | [65] 0.998 | [66] 1 | [67] 1.01 | [68] 0.979 | [69] 1.07 | [70] 1.11 | [71] 1.01 | [72] 1.01 | [73] 0.997 | [74] 0.984 | [75] 0.992 | [76] 0.988 | [77] 0.988 | [78] 1.01 | [79] 0.986 | [80] 1.16 | [81] 1 | [82] 0.989 | [83] 1.01 | [84] 0.981 | [85] 0.999 | [86] 1 | [87] 1 | [88] 1.11 | [89] 0.991 | [90] 1 | [91] 0.993 | [92] 0.996 | [93] 0.988 | [94] 1.12 | [95] 0.986 | [96] 0.99 | [97] 0.997 | [98] 1.01 | [99] 0.986

CCOC(=N)c1ccc(F)c(Cl)c1
inactive: [1] 1.01 | [2] 0.995 | [3] 0.992 | [4] 1.02 | [5] 1.01 | [6] 1.01 | [7] 1.02 | [8] 1.02 | [9] 1.02 | [10] 0.995 | [11] 1.02 | [12] 1.01 | [14] 1.07 | [15] 1.01 | [16] 1.02 | [17] 1.06 | [18] 0.981 | [19] 1.02 | [20] 1.06 | [21] 1.07 | [23] 0.999 | [24] 1.06 | [25] 1.01 | [26] 1.01 | [27] 1.06 | [28] 1.02 | [29] 0.923 | [30] 1.05

CCOC(=O)C(O)(c1ccc(NC(=O)Nc2ccc(Cl)cc2)cc1)C(F)(F)F (centres undefined)
inactive: [31] 0.993 | [32] 0.985 | [33] 0.997 | [34] 0.985 | [35] 0.99 | [36] 0.989 | [37] 0.987 | [3] 0.982 | [38] 0.986 | [39] 0.993 | [40] 1.03 | [41] 0.984 | [42] 0.986 | [43] 0.993 | [44] 1.01 | [45] 1.01 | [46] 1 | [47] 0.997 | [48] 0.99 | [49] 0.988 | [50] 0.988 | [51] 0.992 | [52] 0.999 | [53] 0.991 | [54] 0.924 | [9] 1.06 | [55] 1.04 | [56] 1.05 | [57] 0.935 | [58] 0.981 | [59] 0.915 | [60] 0.956 | [61] 1 | [62] 0.994 | [63] 0.977 | [64] 1.03 | [65] 1.01 | [66] 0.994 | [67] 0.975 | [68] 0.987 | [69] 1.04 | [70] 0.963 | [71] 1.01 | [72] 0.973 | [73] 0.992 | [74] 0.983 | [75] 0.991 | [76] 0.999 | [77] 1.01 | [78] 1 | [79] 0.998 | [80] 1.01 | [81] 0.983 | [82] 0.979 | [83] 0.924 | [84] 0.982 | [85] 0.992 | [86] 1 | [87] 1.08 | [88] 0.986 | [89] 0.992 | [90] 0.987 | [91] 1.03 | [92] 1 | [93] 0.996 | [94] 1.11 | [95] 0.99 | [96] 0.992 | [97] 0.986 | [98] 0.998 | [99] 0.993
